Measured values published in PubChem BioAssay (Tox21).
“And” between values parts separate entries of the source, which are not always exact repeats. Identical values can stand only once. Results filed as inconclusive are left out. Where a call stands in place of a potency, no number is given. A structure can be active in one record and inactive in another. The source made the active and inactive calls. Unless noted, calls follow the shape of the dose curve; as a rule, active = well fitted curve in the direction sought with a large enough effect in the repeat runs; inconclusive = weak or mixed curves; inactive = no such curve, though single readings can be large; an effect the other way counts as inactive or inconclusive.

Tests used:
[1] = qHTS assay to identify small molecule antagonists of the glucocorticoid receptor (GR) signaling pathway - cell viability counter screen (AID 720693); also: nearly all actives have a fitted effect of over 55% in size; also: potency is read from the fitted curve at half-maximal effect
[2] = qHTS assay for identifying genotoxic compounds that show differential cytotoxicity against isogenic chicken DT40 cell lines with known DNA damage response pathways - Rev3 mutant cell line (AID 743014); also: nearly all actives have a fitted effect of over 55% in size; also: potency is read from the fitted curve at half-maximal effect
[3] = qHTS assay for identifying genotoxic compounds that show differential cytotoxicity against isogenic chicken DT40 cell lines with known DNA damage response pathways - Rad54/Ku70 mutant cell line (AID 743015); also: nearly all actives have a fitted effect of over 60% in size; also: potency is read from the fitted curve at half-maximal effect
[4] = qHTS assay to identify small molecule antagonists of the androgen receptor (AR) signaling pathway - cell viability counter screen (AID 743033; also: nearly all actives have a fitted effect of over 45% in size; also: potency is read from the fitted curve at half-maximal effect)
[5] = qHTS assay for identifying genotoxic compounds that show differential cytotoxicity against isogenic chicken DT40 cell lines with known DNA damage response pathways - wild type cell line (AID 743012); also: nearly all actives have a fitted effect of over 60% in size; also: potency is read from the fitted curve at half-maximal effect
Summary of the method: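 CellTiter-Glo luminescence readout of viability in wild type DT40 cells after 40 h compound exposure at 37 C/5% CO2; 300 cells/well; reagent incubated 30 min at room temperature before reading.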

[6] = qHTS assay to identify small molecule antagonists of the androgen receptor (AR) signaling pathway using the MDA cell line - cell viability counter screen (AID 743041; also: nearly all actives have a fitted effect of over 45% in size; also: potency is read from the fitted curve at half-maximal effect)
Summary of the method: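 qHTS viability read-out; MDA-kb2 AR-luc; R1881-stimulated; 16 h exposure at 37C, 0% CO2; CellTiter-Fluor, 30 min; fluorescence intensity.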

[7] = target: Androgen receptor (Homo sapiens) (UniProt P10275); test: qHTS assay to identify small molecule antagonists of the androgen receptor (AR) signaling pathway (AID 743035; active = well fitted inhibition curve with a large enough effect in the signal ratio in the repeat runs, not every such curve was filed as active; the % refers to the signal ratio)
Summary of the method: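 AR-bla HEK293 reporter cells; 4 h settle at 37C/5% CO2; compound + R1881 agonist, 16 h at 37C; LiveBLAzer B/G FRET substrate 2 h RT; fluorescence intensity read. qHTS format.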

[8] = target: Androgen receptor (Homo sapiens) (UniProt P10275); test: qHTS assay to identify small molecule agonists of the androgen receptor (AR) signaling pathway (AID 743036; active = well fitted activation curve with a large enough effect in the signal ratio in the repeat runs, with a control signal flat, not every such curve was filed as active; the % refers to the signal ratio)
Summary of the method: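 Beta-lactamase under UAS control, stably integrated in HEK293 GripTite cells, reports receptor activation. After 16 h compound treatment, cells received FRET substrate for 2 h at room temperature before fluorescence reading.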

[9] = target: Androgen receptor (Homo sapiens) (UniProt P10275); test: qHTS assay to identify small molecule agonists of the androgen receptor (AR) signaling pathway using the MDA cell line (AID 743040; also: nearly all actives have a fitted effect of over 20% in size)
Summary of the method: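 Agonist activity is measured as luciferase luminescence in human MDA-kb2 cells whose MMTV reporter responds to both AR and GR. Compounds in DMSO incubate 16 h at 37C, 0% CO2, and ONE-Glo is read after 30 min.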

[10] = target: Androgen receptor (Homo sapiens) (UniProt P10275); test: qHTS assay to identify small molecule antagonists of the androgen receptor (AR) signaling pathway using the MDA cell line (AID 743042; also: nearly all actives have a fitted effect of over 55% in size; also: potency is read from the fitted curve at half-maximal effect)
Summary of the method: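 MDA-kb2 cells (human breast carcinoma, stably carrying an MMTV-luciferase reporter responsive to AR and GR) were plated at 3,000 cells/well and preincubated 5 hr at 37C, then given compound plus R1881 agonist for 16 h. ONE-Glo luminescence was read.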

Sequence of Androgen receptor (Homo sapiens) (P10275 whole entry, looked up): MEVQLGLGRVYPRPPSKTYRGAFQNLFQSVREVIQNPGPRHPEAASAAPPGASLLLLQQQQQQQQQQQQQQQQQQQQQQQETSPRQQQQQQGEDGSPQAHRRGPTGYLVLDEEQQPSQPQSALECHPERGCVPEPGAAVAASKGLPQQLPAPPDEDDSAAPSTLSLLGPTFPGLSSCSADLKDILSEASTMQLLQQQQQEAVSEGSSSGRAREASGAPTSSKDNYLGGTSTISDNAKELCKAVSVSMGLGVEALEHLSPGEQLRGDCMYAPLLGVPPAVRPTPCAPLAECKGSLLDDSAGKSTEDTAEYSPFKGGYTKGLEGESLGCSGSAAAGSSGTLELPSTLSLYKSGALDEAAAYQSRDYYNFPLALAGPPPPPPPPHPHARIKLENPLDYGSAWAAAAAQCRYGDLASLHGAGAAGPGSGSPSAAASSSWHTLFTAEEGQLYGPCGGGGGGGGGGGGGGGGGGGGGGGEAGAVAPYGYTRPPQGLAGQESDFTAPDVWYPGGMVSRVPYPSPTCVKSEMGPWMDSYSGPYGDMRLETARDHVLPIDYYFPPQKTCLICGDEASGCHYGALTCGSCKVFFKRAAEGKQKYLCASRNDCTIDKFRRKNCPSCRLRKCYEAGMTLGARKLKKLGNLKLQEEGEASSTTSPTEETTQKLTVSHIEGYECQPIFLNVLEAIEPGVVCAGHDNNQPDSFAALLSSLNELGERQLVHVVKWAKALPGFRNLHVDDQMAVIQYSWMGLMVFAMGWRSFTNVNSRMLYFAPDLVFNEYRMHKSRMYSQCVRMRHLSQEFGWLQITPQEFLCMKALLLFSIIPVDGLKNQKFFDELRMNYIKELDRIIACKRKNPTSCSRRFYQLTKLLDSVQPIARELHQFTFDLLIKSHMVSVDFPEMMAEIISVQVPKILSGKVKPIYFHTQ

SMILES	Potency [1]	Potency [2]	Potency [3]	Potency [4]	Potency [5]	Potency [6]	Potency [7]	outcome [8]	Potency [9]	Potency [10]
O=C1OC2(c3ccccc31)c1cc(I)c(O)c(I)c1Oc1c2cc(I)c(O)c1I	inactive	27.6 µM (active) and 11.7 µM (active)	17.4 µM (active) and 10.5 µM (active)	inactive	–	–	–	–	–	–
Cc1ccc2c(c1)C(=O)OC2=O	inactive	inactive	inactive	inactive	inactive	inactive	–	–	–	–
COCCOCCOCCO	inactive	inactive	inactive	inactive	inactive	inactive	–	–	–	–
Cc1ccc(C(C)(C)C)c(O)c1	inactive	inactive and 48.6 µM (active)	inactive and 43.3 µM (active)	–	54.5 µM (active)	inactive	–	–	–	–
O=C(O)c1cc(=O)[nH]c(=O)[nH]1	inactive	inactive	inactive	inactive	–	inactive	–	–	–	–
C=C[C@H]1CN2CC[C@H]1C[C@@H]2[C@@H](O)c1ccnc2ccc(OC)cc12	inactive	47.8 µM (active)	29.8 µM (active) and 60.1 µM (active)	inactive	29.8 µM (active)	inactive	–	–	–	–
C[C@]12CC[C@@H]3c4ccc(O)cc4CC[C@H]3[C@@H]1CC[C@@H]2O	24.5 µM (active)	23.7 µM (active) and 54.4 µM (active) and 54.5 µM (active)	26.6 µM (active) and 54.5 µM (active)	inactive	29.8 µM (active) and 61.1 µM (active)	inactive	–	–	–	–
CCCCCC=O	inactive	inactive	inactive	inactive	inactive	inactive	–	–	–	–
CC(=O)OC(C)C	inactive	inactive	inactive	inactive	inactive	inactive	–	–	–	–
COC(=O)CC(=O)OC	inactive	inactive	inactive	inactive	–	inactive	–	–	–	–
O=[Se](O)O	inactive	545 nM (active) and 4.16 µM (active)	244 nM (active) and 2.34 µM (active)	inactive	–	–	–	–	–	–
Clc1ccc(Sc2cc(Cl)c(Cl)cc2Cl)cc1	inactive	inactive	inactive	inactive	inactive	inactive	–	–	–	–
CCCCCC1C(=O)CCC1CC(=O)OC (configuration not stated)	inactive	inactive	inactive	inactive	inactive	inactive	–	–	–	–
Cc1ccc([N+](=O)[O-])c(C)c1	inactive	inactive	inactive	inactive	inactive	inactive	–	–	–	–
C1CN(SSN2CCOCC2)CCO1	inactive	42.8 µM (active) and 27.3 µM (active)	19.3 µM (active)	–	27.3 µM (active)	inactive	–	–	–	–
O=C1CCc2ccccc2O1	inactive	inactive	inactive	inactive	inactive	inactive	–	–	–	–
CC(C)(Oc1ccc(Cl)cc1)C(=O)O	inactive	inactive	inactive	inactive	inactive	inactive	–	–	–	–
OCCNCCO	inactive	inactive	inactive	inactive	inactive	inactive	–	–	–	–
OC[C@@H](O)[C@@H](O[C@@H]1O[C@H](CO)[C@H](O)[C@H](O)[C@H]1O)[C@H](O)[C@@H](O)CO	inactive	inactive	inactive	inactive	inactive	inactive	–	–	–	–
Cc1ccc(C)c(O)c1	inactive	inactive	inactive	inactive	inactive	inactive	–	–	–	–
CC1(C)C(C=C(Cl)Cl)C1C(=O)OCc1cccc(Oc2ccccc2)c1 (configuration not stated)	inactive	inactive	inactive	inactive	–	inactive	inactive	inactive	inactive	inactive
CC[C@]12CCCN3CCc4c(n(c5ccccc45)[C@@](O)(C(=O)OC)C1)[C@@H]32	inactive	inactive	inactive	inactive	–	inactive	inactive	inactive	inactive	inactive
CN(C)/N=N/c1nc[nH]c1C(N)=O	inactive	inactive	62 µM (active)	inactive	inactive	inactive	–	–	–	–

SMILES	Potency [1]	Potency [2]	Potency [3]	Potency [4]	Potency [5]	Potency [6]	Potency [7]	outcome [8]	Potency [9]	Potency [10]
c1ccc2cc3ccccc3cc2c1	inactive	inactive	inactive	inactive	inactive	inactive	–	–	–	–
CNC[C@H](O)c1ccc(O)c(O)c1	inactive	inactive	–	inactive	29.8 µM (active)	inactive	–	–	–	–
Cc1ccc(/C(=C\CN2CCCC2)c2ccccn2)cc1	inactive	inactive and 57.3 µM (active)	23.7 µM (active) and 64.3 µM (active)	inactive	26.6 µM (active) and 57.3 µM (active)	inactive	–	–	–	–
C[C@]12CC[C@@H]3c4ccc(O)cc4CC[C@H]3[C@@H]1CC[C@H]2O	17.4 µM (active)	24.8 µM (active) and 48.6 µM (active)	27.8 µM (active) and 54.5 µM (active)	inactive	–	inactive	–	–	–	–
CC(C)(C)c1cccc(C(C)(C)C)c1O	inactive	inactive	inactive	inactive	inactive	inactive	–	–	–	–
CC1(C)NC(=O)N(c2ccc([N+](=O)[O-])c(C(F)(F)F)c2)C1=O	inactive	10.6 µM (active) and 3.86 µM (active)	9.44 µM (active) and 3.44 µM (active)	inactive	5.96 µM (active) and 4.86 µM (active)	61.1 µM (active)	–	–	–	–
Cc1ccc(N)c([N+](=O)[O-])c1	inactive	inactive	inactive	inactive	–	inactive	–	–	–	–
CCCCCCCC/C=C\CCCCCCCC(=O)O	inactive	inactive	inactive	inactive	–	inactive	–	–	–	–
[O-]/[N+](=N\O)c1ccccc1	inactive	inactive	inactive	inactive	–	inactive	–	–	–	–
CC(=O)Oc1ccc(C(c2ccc(OC(C)=O)cc2)c2ccccn2)cc1	inactive	–	–	inactive	–	–	inactive	inactive	inactive	0.765 µM (active)
CC1=CC(C)(C)Nc2ccccc21	inactive	inactive	inactive	inactive	–	inactive	–	–	–	–
[Na+]	inactive	inactive	inactive	inactive	–	inactive	–	–	–	–
Oc1c(Cl)ccc(Cl)c1Cl	inactive	inactive	inactive	inactive	–	inactive	–	–	–	–
COc1ccc(-c2coc3cc(O)cc(O)c3c2=O)cc1	–	27.3 µM (active)	27.3 µM (active)	–	–	inactive	–	–	–	–
Cc1ccc(S(=O)(=O)NCl)cc1	inactive	inactive	inactive	inactive	–	inactive	–	–	–	–
NCCS(=O)(=O)O	inactive	inactive	inactive	inactive	–	inactive	–	–	–	–
O=C(O)COCCN1CCN(C(c2ccccc2)c2ccc(Cl)cc2)CC1 (configuration not stated)	inactive	–	–	inactive	–	inactive	–	–	–	–
Nc1ccc2c(O)cc(S(=O)(=O)O)cc2c1	inactive	–	inactive	inactive	–	–	–	–	–	–
C=CC(C)(O)CCC=C(C)C (configuration not stated)	inactive	inactive	inactive	inactive	–	inactive	–	–	–	–
C=C[C@H]1CN2CC[C@H]1C[C@H]2[C@H](O)c1ccnc2ccc(OC)cc12	inactive	23.7 µM (active) and 13.3 µM (active) and 27.3 µM (active)	26.6 µM (active) and 13.3 µM (active) and 27.3 µM (active)	inactive	–	inactive	–	–	–	–
O=S1(=O)CCCO1	inactive	inactive	inactive	inactive	–	inactive	–	–	–	–
FC(F)(F)C(Cl)Br (configuration not stated)	inactive	inactive	inactive	inactive	–	inactive	–	–	–	–
CC/C=C\C/C=C\C/C=C\CCCCCCCC(=O)O	inactive	inactive and 48.6 µM (active)	inactive and 60.6 µM (active)	inactive	–	inactive	–	–	–	–

SMILES	Potency [1]	Potency [2]	Potency [3]	Potency [4]	Potency [5]	Potency [6]	Potency [7]	outcome [8]	Potency [9]	Potency [10]
Cc1ccc(C(C)(C)C)cc1	inactive	inactive	inactive	inactive	–	inactive	–	–	–	–
COC(=O)c1ccc(C)cc1	inactive	inactive	inactive	inactive	–	inactive	–	–	–	–
Nc1ccc2c(c1)C(=O)c1ccccc1C2=O	inactive	60 µM (active) and inactive	9.51 µM (active) and 12.2 µM (active)	48.1 µM (active) and inactive	–	inactive	–	–	–	–
c1ccc2c(c1)ccc1cc3c(ccc4ccccc43)cc12	inactive	inactive	inactive	inactive	–	inactive	–	–	–	–
C[C@]12C=CC(=O)C=C1CC[C@H]1[C@@H]3C[C@@H](O)[C@](O)(C(=O)CO)[C@@]3(C)C[C@H](O)[C@@]12F	inactive	8.63 µM (active)	48.6 µM (active)	inactive	–	inactive	–	–	–	–
CC/C(=C(/CC)c1ccc(O)cc1)c1ccc(O)cc1	–	29.8 µM (active) and 27.3 µM (active)	26.6 µM (active) and 27.3 µM (active)	inactive and 48.6 µM (active)	26.6 µM (active) and 30.4 µM (active) and 17.2 µM (active)	inactive	–	–	–	–
CC(C)[N+](C)(CCOC(=O)C1c2ccccc2Oc2ccccc21)C(C)C	inactive	inactive	inactive	inactive	–	inactive	–	–	–	–
CN1CCOCC1	inactive	inactive	inactive	inactive	–	inactive	–	–	–	–
C=C[Si](OCCOC)(OCCOC)OCCOC	inactive	inactive and 30.6 µM (active)	inactive and 30.6 µM (active)	inactive	–	inactive	–	–	–	–
NCCN	inactive	–	–	inactive	–	inactive	–	–	–	–
CCC(=O)O[C@H]1[C@H](O[C@@H]2[C@@H](C)[C@H](O[C@H]3C[C@@](C)(OC)[C@@H](O)[C@H](C)O3)[C@@H](C)C(=O)O[C@H](CC)[C@@](C)(O)[C@H](O)[C@@H](C)C(=O)[C@H](C)C[C@@]2(C)O)O[C@H](C)C[C@@H]1N(C)C	inactive	inactive and 20.3 µM (active)	inactive and 36.1 µM (active)	inactive	–	inactive	–	–	–	–
Oc1ccc(C(c2ccc(O)cc2)C(Cl)(Cl)Cl)cc1	–	60.9 µM (active) and 48.6 µM (active)	60.9 µM (active) and 19.3 µM (active)	49 µM (active)	24.3 µM (active)	inactive	–	–	–	–
Nc1cc(Cl)c(N)c(Cl)c1	inactive	–	–	inactive	–	inactive	–	–	–	–
CC(=O)Oc1c(C)c(C)c2c(c1C)CC[C@@](C)(CCC[C@H](C)CCC[C@H](C)CCCC(C)C)O2	inactive	–	–	inactive	–	inactive	–	–	–	–
CC(C)=CCO	inactive	inactive	inactive	inactive	–	inactive	–	–	–	–
COC(=O)C(C)Oc1ccc(Oc2ncc(C(F)(F)F)cc2Cl)cc1 (configuration not stated)	inactive	54.5 µM (active)	–	inactive	–	inactive	–	–	–	–
CN(C)CCCN1c2ccccc2Sc2ccc(Cl)cc21	–	9.44 µM (active) and 27.3 µM (active)	11.9 µM (active) and 19.3 µM (active)	24.5 µM (active)	9.44 µM (active) and 13.7 µM (active)	68.6 µM (active)	–	–	–	–
CC(=O)[C@@]1(O)CC[C@H]2[C@@H]3C[C@H](C)C4=CC(=O)C=C[C@]4(C)[C@@]3(F)[C@@H](O)C[C@@]21C	inactive	–	43.3 µM (active)	inactive	–	inactive	–	–	–	–
O=C(O)CCCCCCCCCCCC(=O)O	inactive	inactive	inactive	inactive	–	inactive	–	–	–	–
CCCCCCCCCCCCCO	inactive	inactive	inactive	inactive	–	inactive	–	–	–	–
O=C(CCCN1CCC(O)(c2ccc(Cl)cc2)CC1)c1ccc(F)cc1	inactive	3.35 µM (active) and 1.72 µM (active)	5.96 µM (active) and 1.72 µM (active)	inactive	–	inactive	–	–	–	–
CN(C)C	inactive	inactive	inactive	inactive	–	inactive	–	–	–	–
